Data on 8 compounds can be found in ChEMBL document CHEMBL3988442, “University of Dundee, Small-Polar-MMV Screening Library” (2021).

Holding throughout (set-up): scale not given: direction of the effect not stated beside the values
The target in experiment [1] is Protein translocase subunit SecA (Escherichia coli (strain K12)) (UniProt P10408). The experiment is described as follows: Assay to Identify E. coli SecA ATPase Inhibitors. It is filed as functional. Particulars: 30 µM.
Experiment [2] addresses T1, Ubiquitin-activating enzyme e1, putative (Leishmania donovani (strain BPK282A1)) (UniProt E9BSI1).
T1 sequence (whole entry): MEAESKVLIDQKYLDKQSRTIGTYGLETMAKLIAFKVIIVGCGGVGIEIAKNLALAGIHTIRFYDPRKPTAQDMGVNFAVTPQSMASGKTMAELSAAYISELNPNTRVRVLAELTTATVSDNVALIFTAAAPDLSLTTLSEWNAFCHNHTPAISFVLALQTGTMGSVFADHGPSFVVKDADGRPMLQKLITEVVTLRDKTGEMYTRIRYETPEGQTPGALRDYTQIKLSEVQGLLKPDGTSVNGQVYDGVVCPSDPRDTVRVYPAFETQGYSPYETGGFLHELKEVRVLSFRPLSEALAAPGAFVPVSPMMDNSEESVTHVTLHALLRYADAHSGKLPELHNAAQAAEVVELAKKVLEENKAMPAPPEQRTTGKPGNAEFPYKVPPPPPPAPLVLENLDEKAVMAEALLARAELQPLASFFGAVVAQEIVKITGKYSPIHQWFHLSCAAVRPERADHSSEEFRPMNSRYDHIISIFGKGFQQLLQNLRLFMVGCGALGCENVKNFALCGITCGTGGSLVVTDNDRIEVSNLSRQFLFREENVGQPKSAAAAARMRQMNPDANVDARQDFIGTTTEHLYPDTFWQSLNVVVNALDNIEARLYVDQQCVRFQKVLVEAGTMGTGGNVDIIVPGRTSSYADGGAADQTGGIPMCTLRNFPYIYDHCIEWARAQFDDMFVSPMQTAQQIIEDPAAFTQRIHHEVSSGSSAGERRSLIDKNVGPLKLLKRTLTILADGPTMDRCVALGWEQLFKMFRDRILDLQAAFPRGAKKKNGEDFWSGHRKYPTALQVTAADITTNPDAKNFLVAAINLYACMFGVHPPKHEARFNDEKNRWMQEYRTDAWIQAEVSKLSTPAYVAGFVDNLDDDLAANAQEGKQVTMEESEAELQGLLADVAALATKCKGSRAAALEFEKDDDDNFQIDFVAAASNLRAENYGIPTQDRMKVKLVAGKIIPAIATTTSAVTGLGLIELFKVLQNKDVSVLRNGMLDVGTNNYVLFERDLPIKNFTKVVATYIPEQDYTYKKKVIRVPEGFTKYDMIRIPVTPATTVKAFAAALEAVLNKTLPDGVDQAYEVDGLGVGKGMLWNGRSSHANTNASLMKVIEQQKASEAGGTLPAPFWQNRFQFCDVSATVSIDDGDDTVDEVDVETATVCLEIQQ
The experiment is described as follows: Leishmania donovani Ubiquitin Activating Enzyme (LdE1). It is filed as functional. To be noted: 30 µM.

For experiment [3], the target named is AMP-activated protein kinase, AMPK (Homo sapiens) (UniProt P54646+O43741+P54619+Q9UGJ0+Q9Y478+Q13131+Q9UGI9). The experiment is described as follows: AMP-dependent Kinase enzyme assay. An in vitro enzyme assay that detects ADP turnover that is directly proportional to AMPK activity. This uses naive AMPK that is activated during the assay with MK-8722. It is filed as functional. To be noted: 30 µM.

The target of experiment [4] is Sialic acid-binding Ig-like lectin 9 (Homo sapiens) (UniProt Q9Y336). The experiment is described as follows: Hs-Siglec9 ALPHAscreen SOP 20170721. To be noted: 10 µM. On the technique in general: Bead proximity is the source of the signal in Alpha formats.
The test system of a further experiment is Trypanosoma cruzi. The experiment is described as follows: Trypanosoma cruzi phosphomannomutase and mannose-1-phosphate guanylyltransferase assay. It is filed as functional. Particulars: 10 µM.
The target in experiment [5] is T2, Arginase-2, mitochondrial (Homo sapiens) (UniProt P78540).
T2 sequence (whole entry): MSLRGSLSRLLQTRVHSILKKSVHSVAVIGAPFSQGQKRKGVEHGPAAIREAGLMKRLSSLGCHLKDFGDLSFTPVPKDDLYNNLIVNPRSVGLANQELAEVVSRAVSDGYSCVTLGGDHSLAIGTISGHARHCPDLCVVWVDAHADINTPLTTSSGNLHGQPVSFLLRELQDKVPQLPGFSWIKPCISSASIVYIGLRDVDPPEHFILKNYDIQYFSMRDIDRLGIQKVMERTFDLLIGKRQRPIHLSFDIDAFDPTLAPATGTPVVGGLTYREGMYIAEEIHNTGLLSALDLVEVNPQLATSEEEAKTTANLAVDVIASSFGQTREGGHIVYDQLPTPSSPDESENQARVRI
The experiment is described as follows: in vitro enzyme assay to detect the production of urea directly proportional to the activity of Arginase II. Further: in the data most compounds retested in dose-response had high values. It is filed as functional. To be noted: 33.3 µM.

For experiment [6], the target named is T3, Proteasome subunit beta (Trypanosoma cruzi) (UniProt O96673).
T3 sequence (whole entry): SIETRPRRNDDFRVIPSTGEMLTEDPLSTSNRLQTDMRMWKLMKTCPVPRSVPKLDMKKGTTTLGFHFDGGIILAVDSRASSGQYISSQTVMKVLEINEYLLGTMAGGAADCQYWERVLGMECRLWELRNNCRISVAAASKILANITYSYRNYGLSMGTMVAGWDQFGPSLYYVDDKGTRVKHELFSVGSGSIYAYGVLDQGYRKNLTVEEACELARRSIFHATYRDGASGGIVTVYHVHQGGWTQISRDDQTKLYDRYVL
The experiment is described as follows: Trypanosoma cruzi proteasome chymotrypsin-like activity (TcProtChymo) assay. Further: in the data most compounds retested in dose-response had high values. It is filed as functional. Particulars: 9.37 µM.

For a further experiment, the species on record is Homo sapiens. The experiment is described as follows: To identify inhibition of the IFN signalling (Jak-Stat) pathway via expression of an eGFP reporter gene under the control of an IFN-stimulated response element (ISRE) containing MxA promoter. To be noted: 30 µM. It is filed as functional.
For experiment [7], the target named is T4, Tyrosyl-tRNA synthetase, putative (Trypanosoma cruzi (strain CL Brener)) (UniProt Q4DSP6).
T4 sequence (whole entry): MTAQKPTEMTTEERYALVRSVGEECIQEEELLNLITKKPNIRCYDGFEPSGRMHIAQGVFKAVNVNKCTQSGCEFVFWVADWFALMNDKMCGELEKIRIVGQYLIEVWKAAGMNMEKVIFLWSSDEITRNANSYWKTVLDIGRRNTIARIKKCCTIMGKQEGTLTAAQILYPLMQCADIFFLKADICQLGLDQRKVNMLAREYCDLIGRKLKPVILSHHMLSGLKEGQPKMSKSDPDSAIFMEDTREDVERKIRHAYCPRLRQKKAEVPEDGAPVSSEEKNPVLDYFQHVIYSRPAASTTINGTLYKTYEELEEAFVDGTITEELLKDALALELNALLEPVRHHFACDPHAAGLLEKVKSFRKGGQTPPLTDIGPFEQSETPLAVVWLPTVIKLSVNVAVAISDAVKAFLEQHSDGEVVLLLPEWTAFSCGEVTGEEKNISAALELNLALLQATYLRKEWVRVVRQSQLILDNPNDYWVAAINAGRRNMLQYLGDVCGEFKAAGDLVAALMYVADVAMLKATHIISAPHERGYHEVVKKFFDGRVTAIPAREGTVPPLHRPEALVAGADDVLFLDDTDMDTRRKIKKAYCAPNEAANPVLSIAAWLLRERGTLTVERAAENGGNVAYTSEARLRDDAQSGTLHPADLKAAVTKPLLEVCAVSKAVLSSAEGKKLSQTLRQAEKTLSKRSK
The experiment is described as follows: Trypanosoma cruzi tyrosyl tRNA synthetase (TcYRS) _High Tyrosine SOP. Further: in the data most compounds retested in dose-response had high values. It is filed as functional. To be noted: 30 µM.

Experiment [8] has as its target T4, Tyrosyl-tRNA synthetase, putative (Trypanosoma cruzi (strain CL Brener)). The experiment is described as follows: Trypanosoma cruzi tyrosyl tRNA synthetase (TcYRS) SOP. It is filed as functional. To be noted: 30 µM.
In experiment [9] the target is Chromo domain-containing protein 1 (Saccharomyces cerevisiae (strain ATCC 204508 / S288c) (Baker's yeast)) (UniProt P32657). The experiment is described as follows: ScCHD-1 Enzyme Inhibition Assay. Further: in the data most compounds retested in dose-response had high values. To be noted: 30 µM. It is filed as functional.

Molecules are shown by their SMILES. For some of these results: Entries with a potency or affinity are not part of this list.

Sequence of Sialic acid-binding Ig-like lectin 9 (Homo sapiens) (Q9Y336 whole entry): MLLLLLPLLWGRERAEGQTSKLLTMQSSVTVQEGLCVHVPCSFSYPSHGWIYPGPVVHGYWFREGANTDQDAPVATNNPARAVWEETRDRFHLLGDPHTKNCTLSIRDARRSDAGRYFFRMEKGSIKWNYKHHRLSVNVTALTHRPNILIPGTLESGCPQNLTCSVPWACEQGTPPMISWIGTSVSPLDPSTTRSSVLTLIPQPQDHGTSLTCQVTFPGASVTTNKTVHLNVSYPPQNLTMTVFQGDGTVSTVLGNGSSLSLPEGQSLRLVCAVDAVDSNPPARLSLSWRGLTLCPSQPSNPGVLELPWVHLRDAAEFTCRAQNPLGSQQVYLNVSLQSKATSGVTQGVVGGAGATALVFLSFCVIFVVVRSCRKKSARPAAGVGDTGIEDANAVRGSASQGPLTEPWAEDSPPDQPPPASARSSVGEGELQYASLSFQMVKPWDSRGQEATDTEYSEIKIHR
Sequence of Chromo domain-containing protein 1 (Saccharomyces cerevisiae (strain ATCC 204508 / S288c) (Baker's yeast)) (P32657 whole entry, the tested form may be a part): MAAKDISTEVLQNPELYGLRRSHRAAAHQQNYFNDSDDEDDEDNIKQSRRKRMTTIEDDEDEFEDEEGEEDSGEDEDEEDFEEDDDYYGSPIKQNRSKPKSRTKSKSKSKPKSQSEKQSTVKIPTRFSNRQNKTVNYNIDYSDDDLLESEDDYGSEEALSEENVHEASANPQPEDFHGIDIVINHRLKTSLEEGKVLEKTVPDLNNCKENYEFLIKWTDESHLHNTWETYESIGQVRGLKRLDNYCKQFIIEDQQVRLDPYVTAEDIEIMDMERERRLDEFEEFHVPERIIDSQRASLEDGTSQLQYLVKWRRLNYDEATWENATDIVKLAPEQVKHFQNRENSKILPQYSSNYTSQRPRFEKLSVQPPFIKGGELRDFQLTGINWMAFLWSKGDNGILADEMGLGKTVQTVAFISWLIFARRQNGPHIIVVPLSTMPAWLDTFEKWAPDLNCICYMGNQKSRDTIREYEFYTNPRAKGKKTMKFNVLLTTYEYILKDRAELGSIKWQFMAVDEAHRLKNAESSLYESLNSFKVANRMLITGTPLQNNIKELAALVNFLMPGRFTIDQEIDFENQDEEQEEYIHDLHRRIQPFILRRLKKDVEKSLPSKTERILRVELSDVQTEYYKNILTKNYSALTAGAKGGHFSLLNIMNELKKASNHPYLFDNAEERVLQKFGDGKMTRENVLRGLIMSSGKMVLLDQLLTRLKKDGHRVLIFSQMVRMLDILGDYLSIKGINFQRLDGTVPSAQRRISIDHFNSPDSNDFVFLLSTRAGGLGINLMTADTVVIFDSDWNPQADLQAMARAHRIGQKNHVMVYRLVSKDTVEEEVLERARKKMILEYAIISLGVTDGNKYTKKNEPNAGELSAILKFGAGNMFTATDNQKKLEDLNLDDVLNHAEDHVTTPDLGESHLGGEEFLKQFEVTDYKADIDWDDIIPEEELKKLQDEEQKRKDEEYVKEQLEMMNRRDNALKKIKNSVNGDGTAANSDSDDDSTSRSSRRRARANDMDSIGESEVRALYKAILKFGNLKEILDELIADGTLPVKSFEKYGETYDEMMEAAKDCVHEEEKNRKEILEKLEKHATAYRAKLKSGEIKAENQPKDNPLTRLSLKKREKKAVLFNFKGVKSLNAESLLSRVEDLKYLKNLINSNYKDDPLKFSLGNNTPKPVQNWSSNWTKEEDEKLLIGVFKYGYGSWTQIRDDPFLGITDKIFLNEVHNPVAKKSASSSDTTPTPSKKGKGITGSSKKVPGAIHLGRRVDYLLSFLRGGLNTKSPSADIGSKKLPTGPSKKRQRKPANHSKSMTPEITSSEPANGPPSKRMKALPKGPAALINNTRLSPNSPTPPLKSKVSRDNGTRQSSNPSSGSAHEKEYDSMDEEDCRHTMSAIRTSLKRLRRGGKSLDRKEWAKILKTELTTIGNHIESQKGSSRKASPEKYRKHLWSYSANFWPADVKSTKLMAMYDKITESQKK
Sequence of Protein translocase subunit SecA (Escherichia coli (strain K12)) (P10408 whole entry): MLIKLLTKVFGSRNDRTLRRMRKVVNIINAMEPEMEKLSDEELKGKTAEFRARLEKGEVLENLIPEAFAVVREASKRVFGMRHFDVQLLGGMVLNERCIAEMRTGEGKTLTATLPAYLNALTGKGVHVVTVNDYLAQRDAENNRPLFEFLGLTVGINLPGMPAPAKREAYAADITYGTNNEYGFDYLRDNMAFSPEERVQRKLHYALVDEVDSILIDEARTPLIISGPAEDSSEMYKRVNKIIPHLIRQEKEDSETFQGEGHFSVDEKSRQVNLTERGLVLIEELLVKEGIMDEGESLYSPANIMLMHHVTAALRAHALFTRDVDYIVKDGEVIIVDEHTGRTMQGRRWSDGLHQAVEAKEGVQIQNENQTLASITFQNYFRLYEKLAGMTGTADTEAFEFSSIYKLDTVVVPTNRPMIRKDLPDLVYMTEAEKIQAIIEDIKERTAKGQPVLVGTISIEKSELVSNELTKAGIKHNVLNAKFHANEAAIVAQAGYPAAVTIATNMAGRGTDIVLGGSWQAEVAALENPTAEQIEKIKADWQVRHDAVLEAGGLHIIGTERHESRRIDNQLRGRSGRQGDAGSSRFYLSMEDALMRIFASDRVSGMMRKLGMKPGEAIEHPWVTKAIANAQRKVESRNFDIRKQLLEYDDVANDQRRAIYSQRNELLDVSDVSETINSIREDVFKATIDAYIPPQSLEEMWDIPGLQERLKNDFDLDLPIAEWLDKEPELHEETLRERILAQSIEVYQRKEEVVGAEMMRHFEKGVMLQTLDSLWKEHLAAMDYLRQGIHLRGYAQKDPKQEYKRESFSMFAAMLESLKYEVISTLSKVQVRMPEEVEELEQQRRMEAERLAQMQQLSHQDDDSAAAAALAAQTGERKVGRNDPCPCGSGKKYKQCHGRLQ

As to `Cc1cnn(CC2CCCN2C(=O)c2cc(C)no2)c1` (stereo not drawn), the Percent Effect was -7.95% in [1]; 5.26% in [2]; -9.36% in experiment [3]; 0.94% in experiment [4]; -8.12% in the experiment with Trypanosoma cruzi; 0.36% in [5]. For the same compound, the Percent Effect in experiment [6] is -4.65%; in the experiment filed under Homo sapiens, 2.42%; in experiment [7] it was -0.493%; in experiment [8], -8.64%; in experiment [9] it was 10.5%.

In the case of `Cc1nn(C)c(C)c1C1CCCN1Cc1cccc(C(N)=O)c1` (stereo not drawn), the Percent Effect in experiment [1] was 2.51%; in experiment [2] it was 0%; in experiment [3], -3.2%; in experiment [4], 12.2%; in the experiment with Trypanosoma cruzi it was -4.63%; in experiment [5], 3.04%. The Percent Effect was 9.26% in [6]; 8.29% in the experiment filed under Homo sapiens; 2.46% in experiment [7]; -1.27% in experiment [8]; 0.624% in experiment [9].

For the compound `CC(C)C(=O)N1CCN(Cc2cc(-c3ccncc3)nn2C)CC1`, the Percent Effect is -5.03% in experiment [1]; 12.2% in experiment [2]; -0.905% in [3]; 1.54% in [4]; 3.75% with Trypanosoma cruzi; -3.48% in experiment [5]. In addition, the Percent Effect in [6] is 8.89%; in the experiment listed under Homo sapiens it was 0.905%; in [7], -5.38%; in experiment [8] it was 11.7%; in experiment [9], -13.7%.

For the compound `CC(NC(=O)Nc1cccnc1N1CCCC1)c1nncn1C` (stereo not drawn), the Percent Effect is -3.96% in experiment [1]; 5.41% in [2]; -24% in experiment [3]; 2.82% in [4]; 7.45% in the experiment on Trypanosoma cruzi; -2.81% in experiment [5]. The Percent Effect is -0.901% in experiment [6]; 23.6% in the experiment listed under Homo sapiens; 5.42% in experiment [7]; 16.1% in [8]; -9.41% in experiment [9].

Consider `COc1cn(-c2ccccc2)nc1C(=O)NCCCN1CCCC(C)C1` (stereo not drawn), for which the Percent Effect is -5.93% in [1]; 0% in experiment [2]; 1.22% in [3]; 18% in experiment [4]; 2.62% in the experiment with Trypanosoma cruzi; 0.356% in experiment [5]. The Percent Effect in [6] was -2.2%; in the experiment listed under Homo sapiens, 5.68%; in experiment [7], 4.85%; in experiment [8] it was 9.76%; in experiment [9], -1.59%.

Turning to `COc1cccc(-c2noc(-c3ccc(NCC4CC4)nc3)n2)c1OC`, the Percent Effect was -6.26% in [1]; 0% in experiment [2]; -3.38% in experiment [3]; 6.76% in experiment [4]; 8.47% in the experiment with Trypanosoma cruzi; 2.08% in experiment [5]. The Percent Effect in experiment [6] is 11%; in the experiment filed under Homo sapiens it was 31.3%; in experiment [7], 4.92%; in [8], 13.6%; in experiment [9], -1.62%.

As for `Cc1cnn(Cc2cc(F)ccc2F)c1NC(=O)C1COCCO1` (stereo not drawn), the Percent Effect in [1] is -7.31%; in [2] it was 2.67%; in experiment [3], 1.44%; in experiment [4] it was 22.4%; in the experiment with Trypanosoma cruzi it was 0.876%; in experiment [5] it was 4.17%. Further, the Percent Effect in experiment [6] was 5.75%; in the experiment listed under Homo sapiens it was 5.83%; in [7], 4.92%; in [8] it was 13.6%; in [9], -4.84%.

Take `CC(NC1(CNC(=O)CC(C)(C)C)CCOCC1)c1ccccc1` (stereo not drawn): the Percent Effect in experiment [1] was -5.63%; in experiment [2], 8.11%; in experiment [3], 1.15%; in [4] it was 15.6%; with Trypanosoma cruzi, -0.684%; in [5], 4.22%. The Percent Effect in [6] is 9.19%; in the experiment filed under Homo sapiens, -9.78%; in [7] it was 3.23%; in experiment [8] it was 11.1%; in [9], -2.98%.
